The supplement of paper PMC12494721
Counter-ions that a name gives are not always drawn.

Assays:
Settings in all cases: incubation time: 27 h, anaerobic, 37 °C;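 for the amine columns active = adjusted P below 0.05 in both replicates with a change the same way and a mean fold change under 0.8 or over 1.25; inactive = the rest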
[1] = test system: Clostridium sporogenes DSM 1664; assay: growth (OD595) fold change vs plate DMSO controls (fold change (ratio)); higher = more growth
Procedure, shortened: (§1)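 The 96-well mGAM cultures had been kept anaerobic for 27 h at 37 °C before being shaken and read at 595 nm. Blank subtraction, compound background correction with 20 µM compound solutions in water, and a calibration factor of 5 turned the readings into OD. Growth is given as the fold change versus the median of plate DMSO controls. Fold changes above 1.5 were set to NA, and the values are means of 2 biological replicates.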

Escherichia coli IAI1 [2] = assay: as above
Procedure, shortened: as §1

[3] = test system: Klebsiella aerogenes DSM 30053; assay: as above
Procedure, shortened: as §1

[4] = test system: Ruminococcus gnavus DSM 108212; assay: as above
Procedure, shortened: as §1

[5] = test system: Klebsiella aerogenes DSM 30053; assay: fold change of Histamine concentration vs plate DMSO controls (fold change (ratio)); higher = more amine produced, active = hit call of the paper (significant change in both replicates, either direction)
Procedure, shortened: (§2)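 In 80 µL wells, cultures of four gut bacterial strains in mGAM started at OD 0.1 before a 1:1 dilution and grew anaerobically at 37 °C for 27 h. Compounds were added to 20 µM final, except sweeteners at 50 µM final. After extraction of whole cultures with cold acetonitrile/methanol plus 0.1% formic acid and centrifugation, amines were measured by LC–triple-quadrupole MS in dynamic MRM mode against external calibration curves, with within-batch drift correction. Values give fold change over DMSO controls on the same plate, averaged across 2 biological replicates.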

[6] = test system: Clostridium sporogenes DSM 1664; assay: fold change of Tryptamine concentration vs plate DMSO controls (fold change (ratio)); higher = more amine produced, active = hit call of the paper (significant change in both replicates, either direction)
Procedure, shortened: as §2

[7] = test system: Ruminococcus gnavus DSM 108212; assay: as above
Procedure, shortened: as §2

Escherichia coli IAI1 [8] = assay: fold change of Putrescine concentration vs plate DMSO controls (fold change (ratio)); higher = more amine produced, active = hit call of the paper (significant change in both replicates, either direction)
Procedure, shortened: as §2

[9] = test system: Klebsiella aerogenes DSM 30053; assay: as above
Procedure, shortened: as §2

Escherichia coli IAI1 [10] = assay: fold change of Cadaverine concentration vs plate DMSO controls (fold change (ratio)); higher = more amine produced, active = hit call of the paper (significant change in both replicates, either direction)
Procedure, shortened: as §2

[11] = test system: Klebsiella aerogenes DSM 30053; assay: as above
Procedure, shortened: as §2

[12] = test system: Ruminococcus gnavus DSM 108212; assay: fold change of 2-Phenylethylamine concentration vs plate DMSO controls (fold change (ratio)); higher = more amine produced, active = hit call of the paper (significant change in both replicates, either direction)
Procedure, shortened: as §2

Row | SMILES | growth [1] | growth (Escherichia coli IAI1 [2]) | growth [3] | growth [4] | fold change of Histamine concentration [5] | fold change of Tryptamine concentration [6] | fold change of Tryptamine concentration [7] | fold change of Putrescine concentration (Escherichia coli IAI1 [8]) | fold change of Putrescine concentration [9] | fold change of Cadaverine concentration (Escherichia coli IAI1 [10]) | fold change of Cadaverine concentration [11] | fold change of 2-Phenylethylamine concentration [12]
1 | N#Cc1ccc(C(c2ccc(C#N)cc2)n2cncn2)cc1 [Letrozole] (20 µM) | 1.05 | 1.02 | 0.996 | 1.12 | 1.07 (inactive) | 0.988 (inactive) | 1.01 (inactive) | 1.03 (inactive) | 1.01 (inactive) | 0.964 (inactive) | 0.992 (inactive) | 1.02 (inactive)
2 | CC1CCc2c(N3CCC(O)CC3)c(F)cc3c(=O)c(C(=O)O)cn1c23 (stereo not given) [Nadifloxacin] (20 µM) | 0.00717 | 0.0576 | 0.316 | 0.383 | 0.5 (active) | 0.0474 (active) | 0.271 (active) | 0.763 (inactive) | 1.16 (inactive) | 0.267 (active) | 0.982 (inactive) | 0.362 (active)
3 | O=C(CCCN1CCC(O)(c2ccc(Cl)cc2)CC1)c1ccc(F)cc1 [Haloperidol] (20 µM) | 0.929 | 0.6 | 0.574 | 0.802 | 1.06 (inactive) | 1.05 (inactive) | 0.96 (inactive) | 1.03 (inactive) | 1 (inactive) | 0.864 (inactive) | 0.992 (inactive) | 0.965 (inactive)
4 | C/C(=C(\CCOP(=O)(O)O)SC(=O)c1ccccc1)N(C=O)Cc1cnc(C)nc1N [Benfotiamine] (20 µM) | 0.989 | 0.98 | 1.03 | 1.05 | 0.984 (inactive) | 1.01 (inactive) | 0.96 (inactive) | 0.942 (inactive) | 1 (inactive) | 1.04 (inactive) | 1 (inactive) | 0.959 (inactive)
5 | Nc1ncnc2c1ncn2C1OC(COP(=O)(O)O)C(O)C1O (stereo not given) [Adenosine 5'-monophosphate monohydrate] (20 µM) | 1.05 | 1.01 | 0.973 | 0.96 | 1.07 (inactive) | 1.01 (inactive) | 1.02 (inactive) | 1.04 (inactive) | 1.02 (inactive) | 0.991 (inactive) | 0.987 (inactive) | 1.01 (inactive)
6 | O=C(O)CCNC(=O)c1ccc(/N=N/c2ccc(O)c(C(=O)O)c2)cc1 [Balsalazide disodium salt] (20 µM) | 1 | 1 | 1.02 | 0.934 | 0.892 (inactive) | 0.993 (inactive) | 1.21 (inactive) | 0.893 (inactive) | 1.01 (inactive) | 0.963 (inactive) | 1.11 (inactive) | 1.51 (active)
7 | O=c1[nH]c(=O)n([C@H]2C[C@H](O)[C@@H](CO)O2)cc1F [Floxuridine] (20 µM) | 0.467 | 0.882 | 0.907 | 1.41 | 0.675 (active) | 0.514 (inactive) | 0.748 (active) | 0.593 (active) | 0.903 (inactive) | 0.889 (inactive) | 1.02 (inactive) | 0.884 (inactive)
8 | COc1ccc2c(c1)c(CC(=O)OCC(=O)O)c(C)n2C(=O)c1ccc(Cl)cc1 [Acemetacin] (20 µM) | 0.906 | 1.03 | 0.985 | 1.06 | 0.983 (inactive) | 0.98 (inactive) | 0.964 (inactive) | 1.06 (inactive) | 1.01 (inactive) | 0.959 (inactive) | 1.01 (inactive) | 0.907 (inactive)
9 | OC[C@@H](O)[C@@H](O)[C@H](O)[C@H](O)CO [Mannitol] (50 µM) | 1.02 | 0.924 | 0.982 | 0.983 | 1.04 (inactive) | 1.01 (inactive) | 0.975 (inactive) | 0.919 (inactive) | 0.996 (inactive) | 1.11 (inactive) | 0.992 (inactive) | 0.976 (inactive)
10 | NS(=O)(=O)c1cc(C2(O)NC(=O)c3ccccc32)ccc1Cl (stereo not given) [Chlorthalidone] (20 µM) | 0.955 | 0.977 | 1 | 1.17 | 1.09 (inactive) | 1 (inactive) | 1.03 (inactive) | 0.992 (inactive) | 1.03 (inactive) | 0.973 (inactive) | 0.983 (inactive) | 1.04 (inactive)
11 | CCCCNc1c(C(=O)OCC)c(C)nc2c1cnn2CC [Tracazolate hydrochloride] (20 µM) | 1.14 | 0.998 | 1.01 | 0.943 | 0.977 (inactive) | 0.933 (inactive) | 1.08 (inactive) | 1.01 (inactive) | 0.993 (inactive) | 1.03 (inactive) | 1 (inactive) | 1.11 (inactive)
12 | CCOC(=O)N1CCC(=C2c3ccc(Cl)cc3CCc3cccnc32)CC1 [Loratadine] (20 µM) | 1.04 | 1.01 | 1.04 | 0.87 | 0.98 (inactive) | 1.18 (inactive) | 0.864 (inactive) | 1.02 (inactive) | 0.999 (inactive) | 1.05 (inactive) | 1 (inactive) | 0.808 (inactive)
13 | OC[C@H]1OC(O)[C@H](O)[C@H](O)[C@@H]1O (stereo partly drawn) [D-allose] (50 µM) | 1.08 | 0.999 | 0.98 | 1.07 | 0.99 (inactive) | 1.02 (inactive) | 0.896 (inactive) | 1 (inactive) | 1.01 (inactive) | 1.07 (inactive) | 0.993 (inactive) | 0.886 (inactive)
14 | CC(C)c1c(C(=O)Nc2ccccc2)c(-c2ccccc2)c(-c2ccc(F)cc2)n1CC[C@@H](O)C[C@@H](O)CC(=O)O [Atorvastatin] (20 µM) | 1.02 | 1.03 | 1 | 1.28 | 1.15 (inactive) | 1.01 (inactive) | 1 (inactive) | 1.01 (inactive) | 1.02 (inactive) | 0.984 (inactive) | 0.998 (inactive) | 1.02 (inactive)
15 | COc1ccc2cc1Oc1ccc(cc1)C[C@H]1c3c(cc4c(c3Oc3cc5c(cc3OC)CCN(C)[C@@H]5C2)OCO4)CCN1C [Cepharanthine] (20 µM) | 0.965 | 0.982 | 1.02 | 0.925 | 1.04 (inactive) | 0.993 (inactive) | 0.945 (inactive) | 0.952 (inactive) | 1.01 (inactive) | 1.03 (inactive) | 1 (inactive) | 0.981 (inactive)
16 | CNCc1cc(-c2ccccc2F)n(S(=O)(=O)c2cccnc2)c1 [Vonoprazan] (20 µM) | 1.08 | 0.967 | 0.975 | 1.04 | 1.04 (inactive) | 1 (inactive) | 1.02 (inactive) | 0.503 (inactive) | 1 (inactive) | 0.483 (inactive) | 0.982 (inactive) | 0.999 (inactive)
17 | OCCOCCN1CCN(C2=Nc3ccccc3Sc3ccccc32)CC1 [Quetiapine hemifumarate] (20 µM) | 0.966 | 1.13 | 1.07 | 0.982 | 0.894 (inactive) | 1 (inactive) | 1.01 (inactive) | 1.09 (inactive) | 0.978 (inactive) | 0.892 (inactive) | 1.03 (inactive) | 0.991 (inactive)
18 | CCOc1cc(CC(=O)N[C@@H](CC(C)C)c2ccccc2N2CCCCC2)ccc1C(=O)O [Repaglinide] (20 µM) | 1.11 | 1.2 | 0.993 | 0.81 | 0.982 (inactive) | 1.18 (inactive) | 1.09 (inactive) | 1.14 (inactive) | 0.966 (inactive) | 1.01 (inactive) | 1.03 (inactive) | 1.13 (inactive)
19 | Cc1cccc(C)c1NC(=O)CC12CCCN1CCC2 [Pilsicainide Hydrochloride] (20 µM) | 0.937 | 1.04 | 1.01 | 1.04 | 0.986 (inactive) | 0.995 (inactive) | 1.05 (inactive) | 1.05 (inactive) | 0.984 (inactive) | 1.03 (inactive) | 0.98 (inactive) | 1.06 (inactive)
20 | CC(=O)Oc1ccccc1C(=O)Oc1ccccc1C(=O)O [Acetylsalicylsalicylic acid] (20 µM) | 1.05 | 1 | 0.995 | 0.881 | 1.02 (inactive) | 1.01 (inactive) | 1.06 (inactive) | 1.01 (inactive) | 0.998 (inactive) | 0.983 (inactive) | 1.01 (inactive) | 1.11 (inactive)
21 | CCC(NC(C)C)C(O)c1ccc(O)c2[nH]c(=O)ccc12 (stereo not given) [Procaterol hydrochloride] (20 µM) | 1.07 | 1.02 | 1.03 | 1.02 | 1.01 (inactive) | 1.02 (inactive) | 1.1 (inactive) | 0.978 (inactive) | 0.949 (inactive) | 0.922 (inactive) | 1.06 (inactive) | 1.14 (inactive)
22 | C=CCSCC1Nc2cc(Cl)c(S(N)(=O)=O)cc2S(=O)(=O)N1 (stereo not given) [Althiazide] (20 µM) | 1.06 | 1.11 | 1.01 | 1.02 | 0.981 (inactive) | 1.03 (inactive) | 1.24 (inactive) | 1.21 (inactive) | 1.03 (inactive) | 1.06 (inactive) | 1.12 (inactive) | 1.66 (active)
23 | CC(NCCc1ccc(O)cc1)C(O)c1ccc(O)cc1 (stereo not given) [Ritodrine hydrochloride] (20 µM) | 0.998 | 0.987 | 0.985 | 0.697 | 0.979 (inactive) | 1 (inactive) | 1.02 (inactive) | 0.985 (inactive) | 1.01 (inactive) | 1.01 (inactive) | 1.01 (inactive) | 1.05 (inactive)
24 | Cc1ccc(C(=O)c2ccc(CC(=O)O)n2C)cc1 [Tolmetin sodium salt dihydrate] (20 µM) | 1.12 | 0.976 | 1.01 | 0.976 | 1.05 (inactive) | 1 (inactive) | 0.958 (inactive) | 0.949 (inactive) | 1.01 (inactive) | 1 (inactive) | 1 (inactive) | 0.913 (inactive)
25 | CCOc1ccc2nc3cc(N)ccc3c(N)c2c1 [Ethacridine lactate] (20 µM) | 0.937 | 0.981 | 0.974 | 0.954 | 0.985 (inactive) | 1.07 (inactive) | 0.856 (inactive) | 1.14 (inactive) | 1.01 (inactive) | 1.12 (inactive) | 0.993 (inactive) | 0.837 (inactive)
